Screening data from PubChem.
GDH-TPI counter: GDH-TPI coupling enzyme inhibitors, primary screen, artefact control for M. tuberculosis FBA inhibitor project, biochemical, absorbance, full deck; GDH-TPI coupled enzyme counterscreen, NADH absorbance; inhibition, % at 4.8 µM; actives 1.2% (n = 360,000); in the data active = inhibition above about 30%;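 note: 0% = DMSO wells and 100% = wells lacking the enzyme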
BJeLR viability: MLPCN primary cell-based screen for lethality selective to Ras in HRASV12 cells. BJeLR (HRASV12) viability, CellTiter-Glo ATP luminescence, 48 h. inhibition, % (no concentration beside the values). actives 0.17% (n = 300,000). AID 1554, 2009; in the data active = inhibition above about 50%
RecA splice inh: Mtb RecA intein splicing inhibitors, primary screen, biochemical, fluorescence, HTS; cell-free RecA intein splicing; inhibition, % (no concentration beside the values); actives 0.75% (n = 290,000); AID 2221, 2009; in the data active = inhibition above about 30%;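 note: 0% = vehicle wells and 100% = reference inhibitor control wells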
Target sequence (P9WHJ3 whole entry, looked up, canonical isoform): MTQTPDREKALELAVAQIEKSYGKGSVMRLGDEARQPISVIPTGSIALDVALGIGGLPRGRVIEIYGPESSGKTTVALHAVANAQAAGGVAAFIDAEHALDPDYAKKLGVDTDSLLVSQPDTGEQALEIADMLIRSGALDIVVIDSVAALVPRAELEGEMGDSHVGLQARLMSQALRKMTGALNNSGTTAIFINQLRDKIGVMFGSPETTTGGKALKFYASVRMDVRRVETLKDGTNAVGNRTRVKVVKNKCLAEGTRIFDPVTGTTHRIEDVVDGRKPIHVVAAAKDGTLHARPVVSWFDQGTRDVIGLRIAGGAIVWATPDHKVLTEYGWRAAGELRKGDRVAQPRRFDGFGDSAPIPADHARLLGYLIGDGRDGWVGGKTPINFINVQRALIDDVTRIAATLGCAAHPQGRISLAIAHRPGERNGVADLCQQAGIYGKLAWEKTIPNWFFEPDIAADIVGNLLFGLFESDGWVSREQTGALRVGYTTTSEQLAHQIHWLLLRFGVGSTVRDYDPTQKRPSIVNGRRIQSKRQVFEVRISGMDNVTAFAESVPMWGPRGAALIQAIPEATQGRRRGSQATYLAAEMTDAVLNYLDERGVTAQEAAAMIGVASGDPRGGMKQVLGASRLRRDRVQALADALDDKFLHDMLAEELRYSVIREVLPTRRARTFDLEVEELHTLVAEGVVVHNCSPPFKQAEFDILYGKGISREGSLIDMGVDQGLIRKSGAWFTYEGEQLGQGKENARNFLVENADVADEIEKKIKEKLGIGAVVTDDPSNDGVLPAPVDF
FBA Mtb inh: Mtb FBA enzyme inhibitors, primary screen, biochemical, fluorescence, strain H37Rv | purified M. tuberculosis FBA, fluorescence read-out | inhibition, % at 1 µM | actives 2.3% (n = 360,000) | AID 588726, 2011; in the data active = inhibition above about 27%;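 note: 0% = vehicle and 100% = reference inhibitor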
PrPC surface inh: inhibitors of human cell surface prion protein PrPC, primary screen, cell-based, TR-FRET; Major prion protein (Homo sapiens), P04156; TR-FRET read-out; inhibition, % at 13.8 µM; actives 0.43% (n = 370,000); in the data active = inhibition above about 24%; note: 0% = median of the test wells and 100% = reference compound wells
GFP chromo cs: counter-screen: blocks GFP chromophore formation, dose response, counter-screen, biochemical, fluorescence, homogeneous. shares compounds with RecA splice inh. cell-free GFP chromophore formation. EC50, µM. actives 83% (n = 2,100). AID 434968, 2010; call rule not given here
The depositor's hits bear a star; . = no result given. This is a sample that favours compounds with a hit; in the whole collection about 4.2% have one here.

SMILES | GDH-TPI counter | BJeLR viability | RecA splice inh | FBA Mtb inh | PrPC surface inh | GFP chromo cs
Cc1[nH]nc2c1C(c1ccsc1)C(C#N)=C(N)O2 (stereo not given) | 6.3 | 13.4 | 82.6* | -2.4 | 1.4 | 39.3*
COc1cccc(-c2[nH]nc3c2C(c2ccsc2)C(C#N)=C(N)O3)c1 (stereo not given) | 5.1 | -2.8 | 76.4* | 0.4 | 1.2 | 7.72*
Cc1ccc(C(=O)C2CCN(CC(=O)N3CC(C)CC(C)C3)CC2)cc1 (stereo not given) | . | . | . | . | -10.3 | .
CCc1c(C(C)O)oc2ccc3c(C)cc(=O)oc3c12 (stereo not given) | . | -8.4 | -3.8 | . | -0.4 | .
N#Cc1nc(Cc2ccccc2)oc1NCc1cccnc1 | 0.0 | -7.2 | 1.0 | 0.3 | 1.7 | .
Cc1ccc(C2CC(c3cccs3)=NN2C(=O)CCl)cc1 (stereo not given) | 12.2 | 63.3* | 82.1* | 2.2 | 5.5 | 3.81*
C[C@@H]1CN([C@@H](C)CO)C(=O)CCCn2cc(nn2)CO[C@H]1CN(C)S(C)(=O)=O | . | . | . | . | -0.3 | .
O=C(Nc1ccccc1N1CCOCC1)c1cc2c(s1)CCCCC2 | 8.1 | -6.5 | 0.5 | 2.4 | -5.3 | .
Cc1[nH][nH]c(=O)c1C(c1cc([N+](=O)[O-])ccc1O)c1c(C)[nH][nH]c1=O | 3.0 | 16.3 | 96.3* | -8.9 | -3.5 | 0.53*
O=C(c1ccc2nc(Cc3cccc(Cl)c3)oc2c1)N1CCC(O)CC1 | -1.3 | -3.9 | 41.8* | -0.5 | -4.5 | >38
CC1=NN(c2ccc(F)cc2)C(=O)C1C(c1cccc(O)c1)c1c(C)[nH]n(-c2ccc(F)cc2)c1=O (stereo not given) | 2.7 | 1.4 | 96.8* | 1.3 | -6.8 | 1.79*
N#CC1=C(N)N(c2ccccc2)C(c2cccc([N+](=O)[O-])c2)C1(C#N)C#N (stereo not given) | 8.1 | -14.9 | 39.0* | 2.5 | 2.8 | 24*
CCOC(=O)c1nn(-c2ccccc2C)c(=O)c2c(N)scc12 | 1.9 | 0.2 | 47.7* | -4.1 | -15.7 | >38
O=C(NCCN1CCCC1)c1ccc(Cn2c(=S)[nH]c3cc4c(cc3c2=O)OCO4)cc1 | 0.3 | 4.0 | -1.0 | 6.8 | -4.0 | .
O=S1(=O)c2ccc(Br)cc2OC[C@@H](c2ccccc2)N1Cc1cn(CCC2OCCO2)nn1 | . | . | . | . | 2.7 | .
COC(=O)C1=C(C)N(Cc2ccccc2C(F)(F)F)C(=NCc2ccccc2)NC1CCc1ccccc1 (stereo not given) | . | . | . | . | 20.3 | .
COc1cccc(-c2[nH]nc3c2C(c2ccoc2)C(C#N)=C(N)O3)c1 (stereo not given) | 26.6 | 2.0 | 81.5* | 3.3 | -10.8 | 9.79*
O=C1C(Cl)=C(N2CCOCC2)C(=O)N1c1ccc(Br)cc1 | 30.0 | -2.4 | 52.7* | -1.0 | -4.7 | 2.46*
Cc1ccccc1N1C(=O)c2ccccc2C1Nc1cccnc1 (stereo not given) | -13.9 | -5.3 | 33.2* | 0.3 | 3.5 | >38
O=C(CSc1nnc(COc2ccccc2)n1-c1ccccc1)c1ccccc1 | 9.1 | -0.6 | . | 5.6 | 4.9 | .
CCC1(CC)Cc2ccccc2-c2nc(CN(C)C)[nH]c(=O)c21 | 14.7 | 8.2 | 1.6 | -0.1 | 10.0 | .
CCCCOC(=O)c1ccc(OC(=O)c2cccnc2)cc1 | -4.4 | -8.0 | 28.5 | 4.2 | -7.6 | .
COc1ccc(OC)c(NC(=O)Cc2ccc(NC3=NC4CS(=O)(=O)CC4S3)cc2)c1 (stereo not given) | -1.4 | 0.1 | 38.0* | -0.2 | -2.0 | >38
CCc1cc(=O)oc2cc(OC(C)C(=O)NCC3CCC(C(=O)O)CC3)c(Cl)cc12 (stereo not given) | 12.8 | -6.3 | 16.2 | 6.0 | -6.0 | .
CCc1ccccc1NC(=O)CCN1C(=O)C2CC=CCC2C1=O (stereo not given) | 3.5 | -2.7 | 0.6 | -1.9 | -3.4 | .
COc1ccc2sc(-c3ccc(S(C)(=O)=O)cc3)c(-c3ccc4c(c3)OCCO4)c2c1 | 27.4 | . | . | 11.6 | -17.4 | .
Cc1c(OCC(=O)NCc2cccnc2)ccc2c3c(c(=O)oc12)CCC3 | 20.7 | -1.5 | -5.4 | 9.9 | -6.3 | .
O=C(Nc1ccc(C(=O)O)cc1)/C(=C\c1ccco1)NC(=O)c1ccc(Br)o1 | 23.8 | -7.4 | -1.4 | -0.2 | 0.0 | .
